Screening results from PubChem.
A selection: hits, their analogues and other compounds. The true share with any hit is near 2.7%.
ERa SRC1 pot – enhances coactivator binding to human estrogen receptor alpha. P03372. TR-FRET ERalpha-LBD/SRC-Cy5 coactivator binding, 2 h; 100 = basal binding, no effect. coactivator binding (% of control), % at 25.6 µM. 1.3% of 86,000 active. AID 639; in the data active = activity above about 200%;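 also: binding measured in presence of low estradiol as agonist stimulus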
Target sequence (P03372 whole entry, looked up, the tested form may be a part): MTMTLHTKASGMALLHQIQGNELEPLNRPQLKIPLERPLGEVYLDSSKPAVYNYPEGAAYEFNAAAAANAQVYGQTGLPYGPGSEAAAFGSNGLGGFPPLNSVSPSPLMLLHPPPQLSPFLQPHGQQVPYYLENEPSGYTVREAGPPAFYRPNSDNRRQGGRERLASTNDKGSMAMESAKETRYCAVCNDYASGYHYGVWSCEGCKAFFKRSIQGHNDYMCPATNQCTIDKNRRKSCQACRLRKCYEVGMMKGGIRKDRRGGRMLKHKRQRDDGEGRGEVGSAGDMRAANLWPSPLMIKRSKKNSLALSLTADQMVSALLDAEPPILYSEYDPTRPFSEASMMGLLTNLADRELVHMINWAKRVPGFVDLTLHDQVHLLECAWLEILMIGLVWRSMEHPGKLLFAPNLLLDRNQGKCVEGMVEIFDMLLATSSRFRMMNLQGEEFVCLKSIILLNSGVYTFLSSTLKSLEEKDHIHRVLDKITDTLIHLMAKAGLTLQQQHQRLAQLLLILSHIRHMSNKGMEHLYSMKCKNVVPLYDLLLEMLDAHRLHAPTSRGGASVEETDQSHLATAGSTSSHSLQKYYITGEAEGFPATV
MRP resist rev – reverses drug resistance mediated by MRP; H69AR cells + 2 uM doxorubicin, CellTiter-Glo, 72 h; 0.04% of 85,000 active; differential viability (reversal), % at 10 µM; AID 602;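 active = viability drop by adding the cancer drug above about 55%, with treated viability meeting a 40% cutoff, limit read from the data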;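 also: larger differential means the compound sensitizes cells more to doxorubicin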
ERb SRC1 inh – blocks coactivator binding to human estrogen receptor beta; TR-FRET ER-beta LBD / SRC1-Cy5 peptide binding; receptor agonist-loaded with 1 µM estradiol; Q92731; inhibition, % at 25.6 µM; AID 633; 1.3% of 86,000 active;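 active = compounds whose percent inhibition of the receptor-coactivator binding signal exceeds about 50% in the single-dose screen, limit read from the data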
ERa coact inh – ER-alpha (human) coactivator binding inhibition; inhibition, % at 25.6 µM; TR-FRET ER-alpha LBD / SRC-1 peptide, estradiol-bound; 1.7% of 86,000 active; P03372; in the data active = inhibition above about 50%
MRP1 act – MRP-1 activation | 0.61% of 140,000 active | AID 799 | viability increase, % at 10 µM | H69AR cells + doxorubicin, viability rescue, CellTiter-Glo;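 active = viability gain under doxorubicin at or above a set limit, the compound median plus 3 SD, cut at about 4.7% in these data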;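 also: MRP-1 overexpressing cells given doxorubicin 25 µM after compound pretreatment; 18-22 h compound pretreatment then 72 h with doxorubicin before readout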
Large screens that a line does not name were inactive; [ ] = remark or other dose.

CCCCN1C2CCCC1CC(NC(=O)N(C(C)C)C(C)C)C2 (centres undefined)	none (no result: MRP1 act)
COc1ccc2cc(Br)ccc2c1CC(=O)NC(C)(C)C	none (no result: ERa SRC1 pot, MRP resist rev, ERb SRC1 inh, ERa coact inh)
COc1ccc(-c2cc(C(=O)Nc3cc(C)nn3-c3ccccc3)no2)cc1	none
CCOc1cc(/C=N\NC(=O)c2ccc(NC(=O)CC)cc2)ccc1OC(=O)c1ccccc1	none (no result: ERa SRC1 pot, MRP resist rev, ERb SRC1 inh, ERa coact inh)
COc1cc2[nH]c(=O)n(CCC(=O)N3CCN(c4cccc(C)c4C)CC3)c(=O)c2cc1OC	ERa coact inh 53.3[fluorescence artefact?]
CCOC(=O)C1=C(c2ccccc2)O/C(=C(\C(=O)OC)C(F)(F)F)S1	ERa SRC1 pot 270.2[fluorescence artefact?]
Cn1nnnc1Sc1nc(-c2cccnc2)nc2ccccc12	none (no result: MRP1 act)
O=C(/C=C/c1ccncc1)c1ccc(NC(=O)c2ccccc2F)cc1	none (no result: ERa SRC1 pot, MRP resist rev, ERb SRC1 inh, ERa coact inh)
COc1ccc(-c2c(C#N)c(SCC(N)=O)nc3c2CCCC3)cc1	ERa SRC1 pot 285
O=C(c1ccc(COc2ccc(Br)cc2)o1)N1N=C(C(F)F)CC1(O)C(F)F (centres undefined)	MRP1 act 5.5 (no result: ERa SRC1 pot, MRP resist rev, ERb SRC1 inh, ERa coact inh)
Cc1ccc(-c2nn3c(C)nnc3s2)cc1NC(=O)COc1ccc(Cl)cc1	ERa SRC1 pot 325
O=C(C1COc2ccccc2O1)N1CCCC1 (centres undefined)	none
COc1ccc2c(-c3ccccc3)cc3nnnn3c2c1	ERa SRC1 pot 205.9
CC(C)OC(=O)CSc1nnc(-c2ccc(C(C)(C)C)cc2)n1N	ERa coact inh 97.8[fluorescence artefact?]
C=CCn1c(SCC(=O)c2cccs2)nc2sc(C)c(C)c2c1=O	ERa coact inh 62[fluorescence artefact?]
COc1ccc(C)cc1N1C(=N)/C(=C2/Nc3ccccc3S2)C(c2ccccc2)C1=O (centres undefined)	none (no result: ERa SRC1 pot, MRP resist rev, ERb SRC1 inh, ERa coact inh)
COC(=O)c1sc(NC(C)=O)c(C(=O)OC)c1C	none
COC(=O)c1c(CSc2ccc(C)c(C)c2)noc1C(=O)NCc1ccc(OC)cc1	none (no result: ERa SRC1 pot, MRP resist rev, ERb SRC1 inh, ERa coact inh)
CCOc1ccc(-c2nnc(Nc3ccc(OC)c(C(=O)N4CCCCC4)c3)c3ccccc23)cc1	none (no result: ERa SRC1 pot, MRP resist rev, ERb SRC1 inh, ERa coact inh)
O=C(NC(=O)c1ccc(Cl)cc1)Nc1cc(N2CCCCC2)ncn1	ERa SRC1 pot 243.4, ERb SRC1 inh 65.4[fluorescence artefact?], ERa coact inh 72.1[fluorescence artefact?] (no result: MRP1 act)
O=C(CSc1nnc(-c2ccccc2O)o1)N1CCc2ccccc2C1	ERa SRC1 pot 239[fluorescence artefact?]
CCOc1ccc(-c2nn3c(-c4ccc(OC)cc4)nnc3s2)cc1	ERa SRC1 pot 677[fluorescence artefact?] (no result: MRP1 act)
Cc1cc(NC(=O)CSc2nc3c(c(-c4cccnc4)c2C#N)CCC3)no1	ERa SRC1 pot 258[fluorescence artefact?]
COc1ccc2c(OC)cc(-c3ccccc3)nc2c1	none
O=C(CNC(=O)c1ccco1)OCc1ccc(Cl)cc1	ERb SRC1 inh 60
COc1ccc(/C=C/c2nnc(NC(=O)COc3ccc(C)cc3)s2)cc1	none (no result: ERa SRC1 pot, MRP resist rev, ERb SRC1 inh, ERa coact inh)
CCOC(=O)COc1ccccc1/C=C\[N+](=O)[O-]	none (no result: ERa SRC1 pot, MRP resist rev, ERb SRC1 inh, ERa coact inh)
CN(c1ccccc1C(=O)Nc1ccc2c(c1)OCO2)S(C)(=O)=O	ERb SRC1 inh 53.0[fluorescence artefact?] (no result: MRP resist rev)
CCOC(=O)c1ccc(N=C2NC(=O)CS2)cc1	none
N#C/C(=C(\O)Cc1ccccc1)c1nc2ccccc2[nH]1	ERa SRC1 pot 409[fluorescence artefact?]
Cc1nc(-n2ncc(C#N)c2N)c2c3c(sc2n1)CCC3	ERa SRC1 pot 208[fluorescence artefact?], ERb SRC1 inh 55[fluorescence artefact?], ERa coact inh 67[fluorescence artefact?]
O=S(=O)(NC1=NCCC1)c1cccc(NC(=S)NCCc2ccccc2)c1	none (no result: ERa SRC1 pot, MRP resist rev, ERb SRC1 inh, ERa coact inh)
Cc1cc(=O)n2nc(N3CCC(C(=O)NCCC4=CCCCC4)CC3)sc2n1	none (no result: MRP1 act)
O=C(NCC1CCCO1)c1cc(-c2ccco2)nc2ccccc12 (centres undefined)	ERb SRC1 inh 74.9[fluorescence artefact?], ERa coact inh 69.0[fluorescence artefact?]
COc1ccc(-c2nnc3sc(-c4ccccc4OC)nn23)cc1	ERa SRC1 pot 234 (no result: MRP1 act)
CCc1ccc2nc(SCC(=O)N3CC(=O)Nc4ccccc43)c(C#N)cc2c1	ERa SRC1 pot 360
O=c1cc(-c2ccccc2Cl)oc2c([N+](=O)[O-])c(O)cc(O)c12	MRP1 act 6.5 (no result: ERa SRC1 pot, MRP resist rev, ERb SRC1 inh, ERa coact inh)
Cc1cccc(-n2c(N)cc(=O)nc2SCC(=O)Nc2nnc(C)s2)c1	MRP1 act 5.7
COc1cc2[nH]c(=O)n(CCCCCC(=O)N3CCN(c4ccccc4)CC3)c(=O)c2cc1OC	none
CCN1C(=O)/C(=C/c2ccc(C)o2)N(C)C1=S	none (no result: ERa SRC1 pot, MRP resist rev, ERb SRC1 inh, ERa coact inh)
CN(Cc1nc(-c2ccccn2)no1)S(=O)(=O)c1ccc(Cl)cc1	none
CCCCCCNC(=O)c1cc(-c2ccco2)nc2ccccc12	ERb SRC1 inh 74.8, ERa coact inh 85.5[fluorescence artefact?]
COc1cc(-c2nn3c(-c4ccccc4)nnc3s2)cc(OC)c1OC	none
Cc1cnc(-c2nnc(N(C)C(=O)c3cnccn3)s2)cn1	none (no result: MRP1 act)
Cc1c(N2C(=O)C(=O)/C(=C(/O)c3ccc(Cl)cc3)C2c2ccccc2)c(=O)n(-c2ccccc2)n1C (centres undefined)	none (no result: ERa SRC1 pot, MRP resist rev, ERb SRC1 inh, ERa coact inh)
